A number with no mark means an inactive call. Activity calls are given as the source filed them. Calls come from the whole dose curve; as a rule, active = well fitted curve in the direction sought with a large enough effect in the repeat runs; inconclusive = weak or mixed curves; inactive = flat fitted curve, though single readings scatter.
Assay: qHTS assay to test for compound auto fluorescence at 590 nm (red) in HepG2 cells (AID 720674)
Details: HepG2 autofluorescence, red 540/590 nm, 1 h; series mostly up to 91.3 µM; fluorescence, relative to Rose Bengal: at the top concentration
From the text: U.S. Tox21 Program National Center for Advancing Translational Sciences [NCATS] NIH Chemical Genomics Center [NCGC] U.S. Environmental Protection Agency [EPA] National Institutes of Environmental Health Sciences [NIEHS] National Toxicology Program [NTP] U.S. Food and Drug Administration [FDA] Tox21 Assay Overview: Compound auto fluorescence often interferes with screening of the compound library against various biological targets and signaling pathways. Some of these compounds may have fluorophoric properties. Such properties may interfere with the assay outputs resulting in false positives and/or negatives. To decrease such complications and ensure the compound activities are relevant in terms of biological response, the Tox21 10K compound library was screened for auto fluorescence. From the fluorophores used as reporter signals in our screening assays, the auto fluorescence equivalencies of compounds against three fluorophores have been evaluated: Triamterene, Fluorescein and Rose Bengal sodium for blue, green and red fluorescence, respectively. The fluorescence intensities were measured using Excitation/Emission wavelengths at 405/460nm, 485/535nm and 540/590nm for blue, green and red labels, respectively. This assay includes the red fluorescence data.
Tox21 Assay Protocol Summary: 2,000 HepG2 cells in 5 uL of culture medium (MEM containing 10% FBS) per well were dispensed into black wall/clear bottom 1536-well plates using a Multidrop Combi Dispenser (ThermoFisher Scientific, Waltham, MA). The assay plates were incubated overnight at 37 C to allow cell attachment to the well bottom, followed by the transfer of 23 nL compound or DMSO vehicle by a pintool work station (Kalypsys , San Diego, CA). After the assay plates were incubated for 1 hr at 37 C and 5% CO2, fluorescence intensities in the assay plates were measured by an Envision (PerkinElmer, Shelton, CT) plate reader using three labels for measuring blue, green and red fluorescence at […] 460, 535 and 590 nm respectively.
% is set by controls: 0 for no effect and ±100 for the full control effect.

SMILES	fluorescence, relative to Rose Bengal	outcome
CCCCOC(=O)c1ccccc1N	0.0421%	–
CCOP(=S)(OCC)SCSc1ccc(Cl)cc1	–	inactive
O=C1OC(c2ccc(O)c(S(=O)(=O)O)c2)(c2ccc(O)c(S(=O)(=O)O)c2)c2c(Br)c(Br)c(Br)c(Br)c21	0.486% [at 46 µM]	–
OCCSCSCCO	-0.0606%	–
Cc1nnc2n1-c1sc(CCC(=O)N3CCOCC3)cc1C(c1ccccc1Cl)=NC2	–	inactive
COc1cc(C[C@@H](C)N)c(OC)cc1C	0.0243% [at 95.7 µM]	–
CCS(=O)(=O)C(C)(C)S(=O)(=O)CC	-0.0145% [at 46 µM]	–
NC(=S)C(N)=S	-0.159%	–
CC1(C)CON(Cc2ccccc2Cl)C1=O	-0.299%	–
Fc1ccc(C2(Cn3cncn3)OC2c2ccccc2Cl)cc1 (stereo not given)	-0.224%	–
C=CC1CC=CCC1 (stereo not given)	0.0223%	–
CCCSC(=O)Cl	-0.0181%	–
[As]#[In]	-0.0988%	–
COC(=O)c1ccccc1S(=O)(=O)NC(=O)N(C)c1nc(C)nc(OC)n1	0.108% [at 95.7 µM]	–
ClC(Cl)(Cl)C(Cl)(Cl)Cl	0.0255% [at 95.7 µM]	–
CC1(C)COP(Oc2ccccc2)OC1	-0.118%	–
NC(=O)c1cc([N+](=O)[O-])cc([N+](=O)[O-])c1	-0.3% [at 46 µM]	–
CCC/C(=N\OCC)C1=C(O)CC(CC(C)SCC)CC1=O (stereo not given)	0.131%	–
Nc1cnn(-c2ccccc2)c(=O)c1Cl	0.184%	–
ClCC(Cl)Cl	-0.113% [at 95.7 µM]	–

SMILES	fluorescence, relative to Rose Bengal	outcome
CC(CC(C#N)(c1ccccc1)c1ccccc1)N(C)C (stereo not given)	-0.0133%	–
C[C@@H]1CN(C2CCC(C#N)(c3ccc(F)cc3)CC2)CC[C@]1(C(=O)O)c1ccccc1 (stereo not given in full)	-0.0454% [at 18.6 µM]	–
N#Cc1ccncc1	0.165% [at 95.7 µM]	–
BrCCCCCCBr	-0.0173%	–
Nc1cc(Cl)ccc1O	0.0431%	–
[Cl][Sn]([Cl])([Cl])[Cl]	-0.0558% [at 95.7 µM]	–
O=[N+]([O-])c1cc(Cl)c(Cl)c(Cl)c1	-0.0154%	–
CC(Oc1ccc(Oc2ncc(C(F)(F)F)cc2Cl)cc1)C(=O)O (stereo not given)	-0.608%	–
N#CCNCC#N	0.146%	–
CC(C)(C)OC(=O)c1ncn2c1[C@@H]1CCCN1C(=O)c1c(Br)cccc1-2	0.123% [at 46 µM]	–
N#Cc1c(Cl)cccc1Cl	0.125%	–
CSc1ccc(C(=O)C(C)(C)N2CCOCC2)cc1	-0.0696%	–
COc1ncc(F)c2nc(S(=O)(=O)Nc3c(F)cccc3F)nn12	0.179%	–
CCN(Cc1ccc(Cl)nc1)/C(=C/[N+](=O)[O-])NC	-0.131% [at 46 µM]	–
COCC(=O)N(c1c(C)cccc1C)N1CCOC1=O	-0.0143%	–
O=C(Nc1ccccc1)c1ccccc1I	-0.19%	–
COc1cc(OC)nc(Sc2cccc(Cl)c2C(=O)O)n1	0.0045%	–
CC(=O)CC(c1ccc(Cl)cc1)c1c(O)c2ccccc2oc1=O (stereo not given)	-0.61% [at 95.7 µM]	–
CCS(=O)(=O)CCSP(=O)(OC)OC	-0.0983%	–
CC(C)NCC(O)c1ccc(N)c(C#N)c1 (stereo not given)	0.0619% [at 46 µM]	–
